Compound activity: PubChem BioAssay, The Scripps Research Institute Molecular Screening Center
In the library only some 2.9% were active in any assay of this set; here they are far more common.
PAFAH2 inh: PAFAH2 (human) inhibition; Q99487; 0.99% of 340,000 active; inhibition, % at 3.39 µM; recombinant PAFAH2, FP-rhodamine activity probe, fluorescence polarization;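 active = inhibition above the mean over all tested compounds plus 3 SD, cut at about 30% in these data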;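 also: inhibitors block probe labeling of enzyme so polarization drops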
EBNA-1 inhibitor: blocks EBNA-1 binding to DNA | EBNA-1 DNA binding, fluorescence polarization | inhibition, % at 14.8 µM | 0.34% of 300,000 active | AID 1950; in the data active = inhibition above about 28%
PAFAH1B3 inh: blocks human PAF acetylhydrolase 1B catalytic subunit 3; Q15102; recombinant PAFAH1B3, FP-rhodamine probe, fluorescence polarization; inhibition, % at 3.39 µM; 0.28% of 340,000 active;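 active = inhibition above the screen-wide average of all tested compounds plus 3 SD, cut at about 25% in these data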
Target sequence (Q15102 whole entry, looked up): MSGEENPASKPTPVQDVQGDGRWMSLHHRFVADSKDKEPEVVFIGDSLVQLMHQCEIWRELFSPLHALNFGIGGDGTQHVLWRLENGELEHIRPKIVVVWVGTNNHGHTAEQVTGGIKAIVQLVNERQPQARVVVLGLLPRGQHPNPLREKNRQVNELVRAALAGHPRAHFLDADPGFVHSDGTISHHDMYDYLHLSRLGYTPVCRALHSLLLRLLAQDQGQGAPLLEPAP
pPAFAH FP inh: inhibitors of human plasma PAF acetylhydrolase (pPAFAH); Q13093; 1.5% of 330,000 active; inhibition, % at 3.39 µM; recombinant pPAFAH, FP-rhodamine probe fluorescence polarization;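 active = inhibition above the mean inhibition across the screen plus 3 SD, cut at about 25% in these data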;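 also: inhibitors block binding of the rhodamine activity-based probe so polarization drops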
PAFAH1B2 inh: PAFAH1B2 (human) inhibition. P68402. recombinant PAFAH1B2, FP-rhodamine activity probe, fluorescence polarization. inhibition, % at 3.39 µM. 1.2% of 340,000 active. AID 492953;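 active = inhibition above the mean of all tested compounds plus 3 SD, cut at about 24% in these data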
Target sequence (P68402 whole entry, looked up): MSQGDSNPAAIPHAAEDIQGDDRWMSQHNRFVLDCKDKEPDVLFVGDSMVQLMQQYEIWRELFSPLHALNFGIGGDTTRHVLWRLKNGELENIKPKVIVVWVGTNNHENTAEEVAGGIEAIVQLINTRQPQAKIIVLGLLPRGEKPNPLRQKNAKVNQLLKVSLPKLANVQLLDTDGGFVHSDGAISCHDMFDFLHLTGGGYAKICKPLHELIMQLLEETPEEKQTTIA
ZTA counter: blocks Epstein-Barr virus ZTA, an EBNA-1 counter-screen | ZTA-DNA binding, fluorescence polarization | P03206 | AID 2234 | inhibition, % at 11 µM | 0.15% of 320,000 active; in the data active = inhibition above about 33%
A number is an active result; - = inactive; . = no result shown.

SMILES | PAFAH2 inh | EBNA-1 inhibitor | PAFAH1B3 inh | pPAFAH FP inh | PAFAH1B2 inh | ZTA counter
COc1ccc(Cn2c(O)c(C=Nc3ccccc3C(=O)O)c3ccccc3c2=O)cc1 | 37.0 | - | - | 26.6 | - | -
NS(=O)(=O)c1ccc(CNC(=O)C23CC4CC(CC(C4)C2)C3)cc1 | - | - | - | - | - | -
CN1C(=O)/C(=C/c2ccc(C(=O)Nc3ccc(O)cc3C(=O)O)cc2)SC1=S | - | - | - | 30 | - | -
COc1ccnc(N2CCN(c3ccc(Cl)cc3)CC2)c1C#N | - | - | - | - | 24 | -
Cc1[nH]n(-c2ncc(-c3ccccc3)s2)c(=O)c1C(c1ccc(Cl)cc1)C(C#N)C#N (configuration not stated) | - | - | - | 27 | - | -
C[C@@H]1COC(=O)[C@H](Cc2ccc(F)cc2)C/C=C\C[C@@H](CC(=O)N[C@H](CO)Cc2ccccc2)C(=O)N1 | - | . | - | - | 26.9 | .
Cc1cccc(NC(=O)c2cc([N+](=O)[O-])ccc2N2CCCCC2)n1 | - | - | - | - | - | -
Cc1ccc(NS(=O)(=O)c2ccc(C(=O)NCc3ccncc3)cc2)cc1 | - | - | - | 26 | - | -
COc1ccc(S(=O)(=O)N(C)C2(C)CCS(=O)(=O)C2)cc1OC (configuration not stated) | - | - | - | - | - | -
O=C(NCc1nc2ccccc2[nH]1)C1=C[C@H](c2coc3ccccc3c2=O)C[C@H](OCc2ccc(CO)cc2)O1 | - | - | - | - | - | -
COc1cccc(NC(=S)N2CCN(c3ccccn3)CC2)c1 | - | - | - | - | - | -
COc1ccccc1N1CCN(Cc2cc(Br)c(O)c3ncccc23)CC1 | - | - | - | 30 | - | -
COCC(=O)Nc1c(C(=O)Nc2ccc3c(c2)OCO3)oc2ccccc12 | - | - | - | - | - | -
Cc1ccc(NC(=O)CSc2nnc(CNC(=O)c3ccco3)n2C)cc1C | - | - | - | - | - | -
COc1ccc(NS(=O)(=O)c2ccc(Cl)c(NC(=O)c3cccnc3Cl)c2)cc1 | - | - | - | 30 | - | -
O=C(O/N=C/c1ccc(Cl)cc1)C1CCCCC1 | 77 | - | - | - | 94 | -
COCCNC(=O)/C(C#N)=C/c1cccs1 | - | - | - | - | - | -
COc1ccc(O[C@H]2C=C[C@@H](c3ccccc3)O[C@@H]2CO/N=C(\C)CCC(=O)OC[C@H]2O[C@H](c3ccccc3)C=C[C@@H]2Oc2ccc(OC)cc2)cc1 | . | - | . | - | . | -
C/C(=N/NS(=O)(=O)c1ccc(Cl)cc1)c1cccc(NC(=O)c2ccc(Cl)cc2Cl)c1 | - | - | - | 25 | - | -
CCCCN1C(=O)C(=O)N(CC(=O)Nc2sc(CC)cc2C(=O)OCC)C1=O | - | - | - | 33.3 | - | -
CCOc1ccc(S(=O)(=O)Nc2ncn[nH]2)cc1 | - | - | - | - | - | -
O=C(CN1CCCCC1)N/N=C/c1ccc(Cl)cc1 | - | - | - | - | - | -
COc1cc(C(=O)Nc2c(C(=O)O)[nH]c3ccccc23)cc(OC)c1OC | - | . | - | . | - | .
Nc1c(/C=C2/C=CC(=O)C(O)=C2)c(=O)nc2sc(CC(=O)N3CCCC3)nn12 | - | - | - | - | - | -
COC(=O)c1ccccc1NCc1cc(=O)oc2cc(O)c(O)cc12 | 31 | - | - | 82 | 44 | -
SMILES | PAFAH2 inh | EBNA-1 inhibitor | PAFAH1B3 inh | pPAFAH FP inh | PAFAH1B2 inh | ZTA counter
Cc1cc(N2CCCC2=O)cc(C)c1S(=O)(=O)NCCOc1ccc(C(C)(C)C)cc1 | - | - | - | - | 40 | -
COc1cc(C2C(C#N)=C(N)Oc3c2ccc2ccccc32)ccc1OCC(=O)Nc1cccc(C)c1 (configuration not stated) | - | - | - | 33 | - | -
COCCn1c(N)c(C(=O)NCC2CCCO2)c2nc3ccccc3nc21 (configuration not stated) | - | - | - | - | - | -
COc1ccc(OCCC(=O)OCC(=O)NCc2ccc(F)cc2)cc1 | - | - | - | - | - | -
CCOC(=O)C1CCCN(C(=O)c2[nH]c3ccc(OC)cc3c2C)C1 (configuration not stated) | - | - | - | - | - | -
Cc1ccc(CCNC(=O)C2CCC(=O)N2C2CCCC2)cc1 (configuration not stated) | - | - | - | - | 27 | -
O=C(CNS(=O)(=O)c1ccccc1)NCC(=O)OCc1ccc(Cl)cc1 | - | - | - | - | 27 | -
O=C(Nc1cccnc1)C1(c2ccccc2)CCCC1 | - | - | - | - | - | -
COc1ccc(C(C)=NNc2ccc([N+](=O)[O-])cc2S(=O)(=O)Nc2ccccc2C(=O)O)c(OC)c1 | - | . | - | 30.7 | - | .
Cc1ccc(S(=O)(=O)NCCCCCC(=O)NCCc2ccccc2)cc1 | - | - | - | - | 30 | -
CC(C)C1Nc2ccc(S(N)(=O)=O)cc2C2C=CCC21 (configuration not stated) | - | - | - | - | 32.5 | -
COc1ccc(CCN(C)C(=O)c2cnc(C)cn2)cc1OC | - | - | - | - | - | -
Nc1c(-c2cccc(Cl)c2)cnn1-c1ccccc1 | - | - | - | - | - | -
CCn1c(O)c(/C=C2\C=Nc3ccccc32)sc1=Nc1ccc(C)cc1 | - | - | - | - | - | -
CC(C)(C)[C@H]1COC(=O)[C@@H](Cc2ccc(F)cc2)CC/C=C/C[C@@H](CC(=O)N[C@H](CO)Cc2ccccc2)C(=O)N1 | - | . | - | - | 30.5 | .
Cc1ccc(NC(=S)N2CCC(NC(=O)c3ccc(F)cc3)CC2)cc1 | - | - | - | - | - | -
CCOC(=O)Cn1c(=O)oc2cc(S(=O)(=O)NCCc3ccc(C)cc3)ccc21 | - | - | - | 29 | - | -
CCCn1c(C)c(C(=O)OCC)c(O)c(-c2ccccc2)c1=O | . | - | . | - | . | -
COc1cc(C(=O)OCC(=O)NC2CCCC2)cc(OC)c1OC | - | - | - | - | - | -
C=CC[C@H](CC(=O)N(CCO)Cc1ccccc1)C(=O)N[C@H](COC(=O)[C@@H](CC=C)Cc1ccc(F)cc1)Cc1ccccc1 | - | . | - | - | 57 | .
CC(C)(C)c1ccc(OCC(=O)N(Cc2cccs2)C2CCS(=O)(=O)C2)cc1 (configuration not stated) | - | - | - | - | 29.1 | -
COc1ccc2cc(C(c3nnnn3C(C)(C)C)N3CCc4ccccc4C3)c(=O)[nH]c2c1 (configuration not stated) | . | - | . | 33.6 | . | -
O=C(/C=C(\O)c1ccc(Cl)cc1)C(=O)NNC(=O)C(O)(c1ccccc1)c1ccccc1 | - | - | - | 27 | - | -
